Screens as filed in PubChem.
HttQ103 aggreg: qHTS Multiplex Assay to Identify Dual Action Probes in a Cell Model of Huntington: Aggregate Formation (GFP); PC12 HttQ103-GFP aggregates, Acumen cytometry, 40 h; 220,000 tested, 1.1% active; Potency, µM (series often up to 46.1 µM), inactives show at the top dose activity change, negative = inhibition, actives largely listed as inhibitors; also: potency is read from the fitted curve at half-maximal effect; % is scaled to controls: 0 for no effect and ±100 for the full control effect; nearly all actives have a fitted effect of over 60% in size
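PC12 cells stably carrying ecdysone-inducible HTT exon 1 Q103–GFP were induced with tebufenozide (100 nM final) and treated with library compounds in titration. GFP aggregates in lysates were counted by laser scanning cytometry.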
CBFb RUNX1 block: qHTS Assay for Compounds Blocking the Interaction Between CBF-beta and RUNX1 for the Treatment of Acute Myeloid Leukemia. 230,000 tested, under 10 active. AlphaScreen CBFb-His/RUNX1-biotin binding, biochemical. AID 1477, 2009. Potency, µM (top dose mostly 59.8 µM), without a hit: at the highest dose activity, negative = inhibition, usual class: inhibitors. Runt-related transcription factor 1 (Homo sapiens) + Core-binding factor subunit beta …; also: % of control where 0% means no effect
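Bead-based AlphaScreen assay; binding partners His-tagged CBF-beta and biotinylated RUNX1 at 30 nM each. Compound exposure 15 min after a 20-min protein preincubation; bead step 90 min; all steps at room temperature.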
HTT cytoprotect: qHTS Multiplex Assay to Identify Dual Action Probes in a Cell Model of Huntington: Cytoprotection (ATP); PC12 HTT-Q103 induced, cytoprotection, ATP luminescence, 40 h; AID 1471, 2008; Potency, µM (highest dose often 56.4 µM), inactives show cytoprotection (ATP increase), most hits filed as activators; 230,000 tested, 0.14% active; also: potency is read from the fitted curve at half-maximal effect; % of control where 0% means no effect; nearly all actives have a fitted effect of over 45% in size
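Huntington model: PC12 line, ecdysone-inducible HTTQ103 exon1–GFP, tebufenozide 100 nM. Test articles in a dose series. Endpoint luminescence from cellular ATP.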
HPGD block: qHTS Assay for Inhibitors of HPGD (15-Hydroxyprostaglandin Dehydrogenase) | 15-hydroxyprostaglandin dehydrogenase [NAD(+)] (Homo sapiens), P15428 | purified HPGD, NADH fluorescence kinetic, PGE2 substrate | Potency, µM, for inactives: at the highest dose activity change, negative = inhibition, usual class: inhibitors | 150,000 tested, 4.3% active; active = well fitted inhibition curve with a large enough effect, not every such curve was filed as active; inconclusive = small, poorly fitted or top-dose-only effect, or another doubt; inactive = no such curve, though single readings can be large or run the other way; also: potency is read from the fitted curve at half-maximal effect; % is scaled to controls: 0 for no effect and ±100 for the full control effect
Target sequence (P15428 whole entry, looked up): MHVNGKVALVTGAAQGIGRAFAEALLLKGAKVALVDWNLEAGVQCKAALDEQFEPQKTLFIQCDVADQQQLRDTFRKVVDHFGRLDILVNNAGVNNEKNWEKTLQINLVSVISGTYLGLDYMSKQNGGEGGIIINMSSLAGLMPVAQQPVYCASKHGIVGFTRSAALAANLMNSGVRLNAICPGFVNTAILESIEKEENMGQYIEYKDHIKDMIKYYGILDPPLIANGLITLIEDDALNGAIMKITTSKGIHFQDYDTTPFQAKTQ
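NADH formation kinetics: reaction with 30 uM PGE2 and 1 mM NAD+ (final), 20 nM enzyme, Tris-HCl pH 8 with Tween 20, after 15 min compound preincubation at room temperature. Fluorescence change, last versus first of five reads.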
ALDH1A1 block: qHTS Assay for Inhibitors of Aldehyde Dehydrogenase 1 (ALDH1A1); Aldehyde dehydrogenase 1A1 (Homo sapiens), P00352; Purified ALDH1A1, NADH fluorescence, propionaldehyde substrate; Potency, µM (highest dose often 75.3 µM), for inactives: at the highest dose activity, negative = inhibition, usual class: inhibitors; 220,000 tested, 7.3% active; AID 1030, 2008; active = well fitted inhibition curve with a large enough effect, not every such curve was filed as active; inconclusive = small, poorly fitted or top-dose-only effect, or another doubt; inactive = no such curve, though single readings can be large or run the other way;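 also: potency is read from the fitted curve at half-maximal effect; plate controls were no enzyme wells and a reference inhibitor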
Target sequence (P00352 whole entry, looked up): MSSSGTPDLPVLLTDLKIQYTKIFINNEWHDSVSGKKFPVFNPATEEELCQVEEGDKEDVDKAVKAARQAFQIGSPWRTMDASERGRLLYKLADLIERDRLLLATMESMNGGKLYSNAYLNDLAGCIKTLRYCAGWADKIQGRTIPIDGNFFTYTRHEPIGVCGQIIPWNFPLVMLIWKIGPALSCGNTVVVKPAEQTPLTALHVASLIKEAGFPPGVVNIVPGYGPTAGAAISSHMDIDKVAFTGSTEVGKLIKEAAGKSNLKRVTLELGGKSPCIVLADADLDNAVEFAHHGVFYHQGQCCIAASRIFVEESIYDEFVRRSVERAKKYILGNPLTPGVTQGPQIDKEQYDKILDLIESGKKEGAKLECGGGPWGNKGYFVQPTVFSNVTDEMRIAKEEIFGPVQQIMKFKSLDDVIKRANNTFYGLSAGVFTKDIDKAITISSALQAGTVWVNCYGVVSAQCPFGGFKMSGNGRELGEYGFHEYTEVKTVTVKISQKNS
PNC assembly inh: High Content Assay for Compounds that inhibit the Assembly of the Perinucleolar Compartment; PC3M PTB-GFP, PNC prevalence imaging, 16 h; hits give low values; activity change (PNC), negative = inhibition, % at 10 µM; 140,000 tested, 3.1% active;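 active = readout at or below -70, meaning at least 70% loss of cells showing the perinucleolar compartment, a nuclear body marking cancer cells; inconclusive = readout between -30 and a set limit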;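 also: plate controls were DMSO wells for no effect and camptothecin positive control wells for full effect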
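Compounds are pinned in duplicate onto adhered PC3M cells stably expressing GFP-tagged PTB and incubated 16 h at 37 C. Cells are then fixed, nuclei stained with Hoechst, and PNC-positive cells counted.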
The depositor's hits bear a star; ? = inconclusive; . = no result given; [ ] = remark or other dose. A selection: hits, their analogues and other compounds. The true share with any hit is near 11%. Unless noted, calls follow the shape of the dose curve; as a rule, active = well fitted curve in the direction sought with a large enough effect; inconclusive = small, poorly fitted or top-dose-only effect, or another doubt; inactive = no such curve, though single readings can be large; an effect the other way counts as inactive or inconclusive.

SMILES	HttQ103 aggreg	CBFb RUNX1 block	HTT cytoprotect	HPGD block	ALDH1A1 block	PNC assembly inh
N#CC1(c2ccccc2)CCCN1C(=O)c1ccc(Br)cc1 (configuration not stated)	11%	11%	0%	-13%	-7%	?
Cc1cc(=O)[nH]c(SCC(=O)C23CC4CC(CC(C4)C2)C3)c1C#N	?	1%	15%[10 µM]	-18%	3.2µM*	29
Oc1cc(O)c2c(c1)O[C@H](c1ccc(O)c(O)c1)[C@@H](O)C2	27%[9.22 µM]	-11%	?	-8%	?	.
O=C(CN1CCC(NC(=O)c2ccco2)CC1)Nc1cccc2ccccc12	10%	-3%	15%[10 µM]	-7%	12%	-100*
Cc1nc2ncnn2c(N2CCN(C(=O)Cc3cccs3)CC2)c1C	8%	-25%	0%	-23%	7.9µM*	-15
CCOC(=O)/C(C#N)=C1/C(=O)N(Cc2ccccc2)c2ccccc21	-16%	-2%	-36%	.	0.11µM*	.
C=CCNc1cnn(-c2ccc(C)cc2)c(=O)c1Sc1ccc(C)cc1	?	3%	-49%	.	10µM*	.
Cc1ccc(OCC(=O)N2CC(C)OC(C)C2)c([N+](=O)[O-])n1 (configuration not stated)	3%	8%	0.05µM*	.	9%	.
CN(C)c1ccc(-c2cc(N(C)Cc3ccco3)ncn2)cc1	.	.	-226%	.	?	.
CC(=O)N1CCC(=NNS(=O)(=O)c2ccc(C)c([N+](=O)[O-])c2)CC1	1%	0%	-3%[10 µM]	-1%	10µM*	-20
COC(=O)/C=C/c1ccc(C(=O)NCC(=O)N[C@@H](CCC(=O)OC)C(=O)N[C@@H](CC(C)C)C(N)=O)cc1	.	5%	-24%	.	?	.
N#Cc1c(NC(=O)CSc2nnc(-c3ccco3)n2-c2ccccc2)sc2c1CCC2	6%	-11%	-3%	-13%	-15%	?
CCCCC/C=C\C/C=C\CCCCCCCC(=O)NCC(=O)O	.	-7%	-28%	-12%	4%	.
CCN1C(=O)c2ccc(C(=O)NCc3ccccc3)cc2C1=O	14%	-1%	15%[0.074 µM]	-19%	4.5µM*	-2
O=C(CCCSc1nc(-c2ccco2)cc(C(F)(F)F)n1)NCc1cccs1	-23%	0%	3%	18µM*	?	?
COc1ccccc1OCc1nc(C#N)c(NCCCn2ccnc2)o1	15%[9.22 µM]	-11%	7%[10 µM]	.	5%	.
COc1ccc2c(c1)O[C@@H](c1cccc(C(F)(F)F)c1)[C@H](OC(=O)Nc1cc(OC)c(OC)c(OC)c1)C2=O	.	-8%	.	-11%	5%	.
O=C1CCC[C@H]2OC12[C@@H](O)CCc1ccccc1 (some centres not stated)	.	-8%[13.1 µM]	-101%[10 µM]	.	23%[13.5 µM]	.
Cc1cccc(N(C(=O)Nc2ccc(Cl)cc2)C2=NCC(C)S2)n1 (configuration not stated)	-3%	4%	9%[10 µM]	.	6%	.
Cc1ccc(-c2nnc3n2N=C(c2ccccc2Br)CS3)cc1	-20%	-15%	-23%[0.074 µM]	22µM*	-6%	-9
O=C(O)c1cc(N2C(=O)C3C4C=CC(C4)C3C2=O)ccc1N1CCOCC1 (configuration not stated)	3%[9.22 µM]	4%	10%[10 µM]	.	-4%	.
O=c1c(-c2ccc(F)cc2)nc2cnc(N3CCOCC3)nc2n1CCc1ccccc1	.	.	-11%	.	?	.
O=S(=O)(NCc1ccccn1)c1cccc2cccnc12	.	.	-7%	.	.	.
O=C(COc1ncnc2ccccc12)NCCC1=CCCCC1	-16%[9.22 µM]	2%	-12%[10 µM]	-8%	2%	-25
COc1ccc(N2C(=O)c3ccccc3C2=O)cc1	12%[9.22 µM]	0%	8%[10 µM]	.	4%	.
SMILES	HttQ103 aggreg	CBFb RUNX1 block	HTT cytoprotect	HPGD block	ALDH1A1 block	PNC assembly inh
CN1CCN(C(=O)c2ccc(CSc3ccc(Cl)cc3)cc2)CC1	-9%	-3%	22%[10 µM]	8.9µM*	9%	?
CC(C)(C)c1ccc(/C([O-])=C(/C(=S)NCc2ccco2)[n+]2ccccc2)cc1	7%	-6%	8%	-22%	10µM*	34
OC(COCC1COc2ccccc2O1)CN1CCCCC1 (configuration not stated)	-8%	6%	-5%[10 µM]	2%	17%	?
Cc1ccc(Cl)cc1N1CCN(C(=O)CCS(=O)(=O)c2cccc3nonc23)CC1	-23%	-27%	-11%[10 µM]	-7%	22µM*	?
COc1cc(-c2nnc(SCc3ccccc3Cl)o2)cc(OC)c1OC	13%	13%	4%[1.9 µM]	-15%	?	-19
Cc1ccc(-n2c(SCC(=O)N3CCCc4ccccc43)nnc2-c2cccnc2)c(C)c1	6%	-23%	7%[10 µM]	-20%	?	8
COc1ccc(-c2cccc(-c3cc(=O)oc4ccc(C(C)(C)C)cc34)c2)cc1	.	4%[89.1 µM]	.	-9%	-7%	.
COC(=O)c1cccc(NC(=O)c2cc(OC)c(OC)c(OC)c2Br)c1	-8%	3%	2%[10 µM]	?	40µM*	3
CC(C)CCOc1ncnc2c1sc1nc3c(cc12)CSC(C)(C)C3	-3%	14%	3%[10 µM]	?	1.1µM*	16
C/C(=N/S(=O)(=O)c1ccc(Cl)c(Cl)c1)OCC(C)(C)C	.	.	8%[10 µM]	-6%	5%[13.5 µM]	.
CC(=O)OCC(NC(=O)C(CCCCNC(=O)OCc1ccccc1)NC(=O)OC(C)(C)C)C1OC(n2ccc(=O)[nH]c2=O)C(OC(C)=O)C1OC(C)=O (configuration not stated)	.	3%	.	.	.	.
O=C(COc1ccc(C(=S)N2CCOCC2)cc1Cl)Nc1ccccc1Cl	2%	1%	-22%	.	18µM*	.
Nc1cc(=O)[nH]c(SCC(=O)Nc2ccc(S(=O)(=O)N3CCOCC3)cc2)n1	1%	5%	-6%	-21%	?	80
NC1=NC(=O)C(CC(=O)NCc2ccccc2)S1 (configuration not stated)	0%	-4%	18%	.	?	.
